S2 tox = cell viability loss in ATXN counter-screen; actives 0.49% (n = 400,000); Potency, µM (highest dose often 56.7 µM), actives largely listed as cytotoxic; S2 cells (HEK-293 line with an ATXN2-luciferase reporter) viability, CellTiter-Fluor protease fluorescence, 24 h; also: nearly all actives have a fitted effect of over 40% in size
KB-3-1 cytotox = kills parental KB-3-1 adenocarcinoma cells | KB-3-1 viability, CellTiter-Glo ATP luminescence, 72 h | Potency, µM (series often up to 46.1 µM), usual class: cytotoxic | actives 1.4% (n = 400,000) | AID 1347075; also: % is scaled to controls: 0 for no effect and ±100 for the full control effect; nearly all actives have a fitted effect of over 60% in size
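Here the drug-naive KB-3-1 line serves as comparator for MDR sub-line selectivity; cells received compound titrations, 72 h at 37 °C, then CellTiter-Glo readout.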
KB-V1 cytotox = kills drug-selected multidrug resistant KB-V1 cells; KB-V1 MDR cells viability, CellTiter-Glo, 72 h; actives 3.4% (n = 400,000); Potency, µM (doses to about 46.1 µM), most hits filed as cytotoxic; also: % is scaled to controls: 0 for no effect and ±100 for the full control effect; nearly all actives have a fitted effect of over 60% in size
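KB-V1 MDR subline cells in DMEM (phenol-red free, 10% FBS) exposed to compounds in qHTS concentration series for 72 h at 37 degrees C. Viability read by CellTiter-Glo luminescence; concentration-effect curves fitted after normalization and correction.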
TGFb SMAD3 inh = TGF-b pathway inhibition; HepG2 CAGA-GFP TGF-b/SMAD3 reporter, GFP fluorescence, 18 h; TGF-beta stimulated, 500 pg/mL final; actives 1.2% (n = 410,000); Potency, µM (highest dose often 46.1 µM), inactives show at the top dose activity, negative = inhibition, actives largely listed as inhibitors; AID 588855; also: % is scaled to controls: 0 for no effect and ±100 for the full control effect; nearly all actives have a fitted effect of over 65% in size
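Inhibition was scored as loss of TGF-beta-induced (500 pg/mL final, 18 hours, 37 degrees C) GFP in HEPG2 cells carrying a CAGA-GFP reporter, in DMEM with 1% FBS. Well GFP was summed per cell; Activity was normalised to unstimulated and stimulated DMSO wells, then concentration-response fitting.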
ATXN2 expr inh = inhibitors of ATXN2 expression; HEK-293 ATXN2-luciferase reporter, luminescence, 24 h; Potency, µM (highest dose often 57 µM), for the others: at the top dose activity change, negative = inhibition, hits mostly inhibitors; actives 0.72% (n = 360,000); AID 1745845; also: % is scaled to controls: 0 for no effect and ±100 for the full control effect; nearly all actives have a fitted effect of over 55% in size
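qHTS (up to 57 uM final) was run with 24 h compound exposure of reporter cells at 37 °C. Each well was multiplexed: SteadyGlo luminescence measured ATXN2-luciferase expression after a fluorogenic Gly-Phe-AFC viability readout (25 uM final).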
HepG2 viability = HepG2 cytotoxicity, counter-screen for TGF-b inhibitors | Potency, µM (titrated, usually from 46.1 µM), for the others: at the highest dose activity change, negative = cytotoxicity, hits mostly cytotoxic | AID 588856 | actives 0.76% (n = 410,000) | HepG2 CAGA-GFP viability, ATP luminescence, 18 h
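HepG2 CAGA-GFP cells (1000/well, DMEM with 1% FBS) received compound, then TGF-beta at 500 pg/mL final, and were incubated 18 hours at 37 degrees C. Viability was read by CellTiter-Glo luminescence. Media-only wells were set as complete cell-killing and DMSO as no toxicity.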
Starred values were filed as active, the others as inactive; i = inactive; ? = inconclusive; · = no result given. The list is not random: actives were taken first. Their share in the collection is about 5.9%. Calls follow the shape of the dose curve; as a rule, active = well fitted curve in the direction sought with a large enough effect; inconclusive = small, poorly fitted or top-dose-only effect, or another doubt; inactive = no such curve, though single readings can be large; an effect the other way counts as inactive or inconclusive. Potency is read from the fitted curve at half-maximal effect.

SMILES	S2 tox	KB-3-1 cytotox	KB-V1 cytotox	TGFb SMAD3 inh	ATXN2 expr inh	HepG2 viability
CN(Cc1ccccc1)c1ccc(/C=C/c2nc3ccccc3s2)cc1	·	7.3µM*	i	?	·	-85%
CCCCCOc1ccc(NC(=O)Cn2c(-c3cncs3)nc3ccccc32)cc1	·	·	·	·	·	-47%
CS(=O)(=O)N1N=C(c2ccco2)CC1c1ccc(Cl)cc1 (stereo not given)	i	i	16µM*	-18%	29%	9%
COc1ccc(-c2oc3c(c2C(=O)OCCO)C(OCCO)CCC3)cc1 (stereo not given)	i	i	?	·	-3%	·
O=C(OCC(=O)N1CCOCC1)c1ccccc1Br	i	i	i	10%	32%	-15%
Cc1[nH]c2ccccc2c1C1(O)C(=O)N(Cc2ccccc2)c2ccc(Cl)cc21 (stereo not given)	?	i	i	?	?	16µM*
COc1ccccc1N(Cc1ccccc1)S(=O)(=O)c1cccc(C(=O)Nc2ncccc2C)c1	?	i	?	10%	-22%	-13%
COc1ccc(CN2CC[C@H]3C=CC[C@@H](C(=O)Nc4ccccc4)[C@H]3C2=O)cc1OC	·	i	?	-13%	·	0%
CCCNC(=O)C1CCN(S(=O)(=O)c2ccc(Br)cc2)CC1	i	i	16µM*	0%	-11%	-18%
Clc1ccc(C2=NNC(=NCc3ccc4c(c3)OCO4)SC2)cc1	?	?	21µM*	16µM*	3%	-33%
Cc1ccc(S(=O)(=O)n2ccc3cccnc32)cc1	i	i	i	-3%	6%	1%
CCCCCCCCn1c(N2CCN(c3cccc(Cl)c3)CC2)nc2c1c(=O)[nH]c(=O)n2C	i	i	13µM*	0%	-10%	0%
CC(C)CCn1c(SCc2ccc(F)cc2Cl)nc2ccsc2c1=O	·	·	·	0%	·	-1%
Cc1ccccc1NC(=O)c1cccc(NC(=O)c2ccco2)c1	i	i	i	2%	4%	13%
c1ccc(CCNc2c3c(nc4ncnn24)CCC3)cc1	i	i	12µM*	?	-6%	-38%
COc1cccc(C(=O)N/N=C(/c2ccccc2)c2ccccn2)c1	10µM*	?	i	?	4µM*	-33%
CSc1nc2ccc(Nc3nc(N4CCOCC4)nc(N4CCOCC4)n3)cc2s1	i	?	18µM*	24%	?	-25%
CC(C)(C)c1ccc(-c2nc(C#N)c(NCc3cccnc3)o2)cc1	i	i	21µM*	-3%	32%	-90%
CCOC(=O)c1cc(-c2ccccc2)n(-c2cccc(C(=O)NC(C)(C)C)c2)c1C	·	i	i	-1%	·	-11%
COc1ccccc1C=C1SC(=S)NC1=O	i	i	i	10%	19%	-26%
COc1ccc(-n2cc(CNCc3cccnc3)c(-c3cccc(F)c3)n2)cc1	i	i	?	2%	-1%	-47%
O=C(Nc1ccc(Br)c(C(F)(F)F)c1)c1ccc(C(F)(F)F)cc1	i	?	?	?	?	-153%
C[C@H](CO)N1C[C@H](C)[C@@H](CN(C)Cc2ccccc2)Oc2c(NC(=O)C3CCCCC3)cccc2C1=O	20µM*	?	?	?	?	-10%
CCN(CC)C(=O)n1cnc(-c2ccccc2)c1-c1ccccc1	i	i	21µM*	-5%	7%	-32%
COC(=O)c1ccc(C2NC(c3ccc4c(c3)OCO4)=CC(c3ccccc3O)N2)cc1 (stereo not given)	·	i	i	11µM*	·	-49%
O=c1c2sc3ccccc3c2n(Cc2cccc(C(F)(F)F)c2)c(=O)n1-c1ccccc1	?	i	i	-22%	-1%	-24%
CC(C)(C)C1CCc2c(sc(NC(=O)c3cc(-c4ccc(F)cc4)on3)c2C#N)C1 (stereo not given)	i	i	i	16%	8%	-4%
